Sampled rows, rich in hits. Any-hit rate of the full collection: about 8.1%.
NOMO-1 viab: STK33 inhibitor candidate reducing NOMO-1 cell viability; NOMO-1 AML viability, CellTiter-Glo luminescence, 72 h; inhibition, % (no concentration beside the values); actives 7.5% (n = 37,000); AID 2330; in the data active means inhibition above about 80%
PD-1 reversal: activators reversing PD-1 mediated T-cell inhibition | activation, % (concentration not given with the values) | primary human CD4 T cells, PD-L1 beads, CellTiter-Glo 96 h | 29,000 tested, under 10 active; call rule not given here;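 further: 0% = median vehicle wells and 100% = positive control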
MITF inh: inhibitors of MITF | TRPM1 promoter luciferase, luminescence, 24 h | actives 0.28% (n = 37,000) | inhibition, % (test concentration not listed); in the data active means inhibition above about 85%;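 further: human melanocyte line stably carrying TRPM1 promoter luciferase reporter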
Shh pathway inh: blocks Sonic Hedgehog signaling | inhibition, % (no concentration beside the values) | actives 2.1% (n = 22,000) | Shh-LIGHT2 Gli-luciferase reporter, 30 h;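 active means mean inhibition across valid replicates above about 65%, limit read from the data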;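 further: pathway switched on by Shh-conditioned medium diluted 1 in 25 in low serum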
The depositor's hits bear a star; ? = inconclusive; . = no result given; ! = a repeat was not active.

SMILES	NOMO-1 viab	PD-1 reversal	MITF inh	Shh pathway inh
COc1ccc(C(=O)Nc2ccc(C(O)(C(F)(F)F)C(F)(F)F)cc2)cc1	109.7*	0.5	7.1	?
Cc1sc2ncnc(SCC(=O)Nc3nsc(-c4ccccc4)n3)c2c1C	?	-1.7	-92.2	.
C[C@@H]1CN([C@@H](C)CO)C(=O)Cc2cc(NC(=O)Nc3ccc(C(F)(F)F)cc3)ccc2O[C@@H]1CN(C)C(=O)Nc1ccccc1	111.5*	-2.2	21.5	11.5
C[C@H]1CN([C@@H](C)CO)C(=O)Cc2cc(NC(=O)Nc3ccc(C(F)(F)F)cc3)ccc2O[C@@H]1CN(C)CC1CC1	10.6	2.4	-11.4	24.0
C[C@H](CO)N1C[C@H](C)[C@H](CN(C)Cc2ccc(Cl)c(Cl)c2)Oc2ccc(NC(=O)Nc3ccc(F)cc3)cc2CC1=O	74.6	-0.6	3.4	13.7
Oc1c(C(Nc2ccccn2)c2cccc(OC3CCCC3)c2)ccc2cccnc12 (stereo not given)	114.2*	-12.2	66.0	.
Cn1c(SCC(N)=O)nnc1-c1cccc(Cl)c1	-1.4	1.0	-22.7	.
C[C@@H]1CN([C@H](C)CO)C(=O)Cc2cc(NS(=O)(=O)c3ccc(Cl)cc3)ccc2O[C@@H]1CN(C)Cc1ccc(Oc2ccccc2)cc1	82.3*	0.5	-5.4	34.4
C[C@H]1CN([C@@H](C)CO)C(=O)Cc2cc(NC(=O)NC3CCCCC3)ccc2O[C@@H]1CN(C)Cc1ccccc1	27.3	2.0	-3.2	-14.3
CS/C(NCC1CC1)=C(/C#N)C(=O)c1ccc(Cl)cc1	111.2*	-7.2	46.0	.
C=CCN1C(=O)C(O)(CC(=O)c2ccc(C)o2)c2ccccc21 (stereo not given)	27.2	.	2.6	.
CC1CCC(C(C)C)C(NC(=O)c2cccc3ccccc23)C1 (stereo not given)	81.8*	0.6	-8.0	5.7
C[C@H]1CN([C@@H](C)CO)C(=O)c2cccc(NC(=O)c3cnccn3)c2O[C@H]1CN(C)Cc1ccc(C(=O)Nc2ccccc2N)cc1	129.1*	-5.9	28.2	.
C[C@@H]1CN([C@@H](C)CO)C(=O)c2cc(NC(=O)Cc3cn(C)c4ccccc34)ccc2O[C@H]1CN(C)C(=O)Nc1cccc2ccccc12	18.4	-0.9	11.0	-2.7
C[C@@H]1CN([C@H](C)CO)C(=O)c2cccc(NC(=O)Nc3ccc(F)cc3)c2O[C@H]1CN(C)S(=O)(=O)c1ccc(Cl)cc1	12.0	.	-6.2	-6.8
CC1=C(CO)C(=O)OC([C@@H](C)C2CC[C@H]3C4C[C@H]5O[C@]56[C@@H](O)C=CC(=O)[C@]6(C)C4CC[C@]23C)C1 (stereo not given in full)	119.6*	-13.3	90.4*	?
C[C@@H]1CN([C@H](C)CO)C(=O)Cc2cc(NS(=O)(=O)c3ccccc3)ccc2O[C@H]1CN(C)Cc1ccc(Cl)c(Cl)c1	111.1*	0.2	23.0	36.2
C[C@H]1CN([C@@H](C)CO)C(=O)c2cccc(NC(=O)Nc3ccc(C(F)(F)F)cc3)c2O[C@@H]1CN(C)C(=O)Nc1ccc2c(c1)OCO2	96.2*	.	-12.7	-14.0
O=c1[nH]c(C2=C(O)Cn3c2nc(=O)c2ccccc23)nc2ccccc12	0.7	0.8	-9.9	-15.5
C[C@H](CO)N1C[C@H](C)[C@H](CN(C)Cc2ccc(C(F)(F)F)cc2)Oc2ccc(NC(=O)Nc3ccc(C(F)(F)F)cc3)cc2CC1=O	128.7*	-2.4	16.7	-3.1
O=C(c1ccc(Br)cc1)C(C(=O)N1CCCCC1)n1ccccc1=O (stereo not given)	9.7	1.4	-4.4	.
COc1ccc(OCC(=O)Nc2ccc3oc(-c4ccc(C)cc4C)nc3c2)cc1	0.9	-0.6	6.0	.
O=c1c(O)c(-c2ccc(O)cc2)oc2cc(OC3O[C@H](CO)[C@@H](O)[C@H](O)[C@H]3O)cc(O)c12 (stereo not given in full)	17.8	0.3	-9.3	25.1
COc1cc2ncnc(Nc3cccc(Cl)c3)c2cc1OC	89.5*!	0.8	52.0	-8.5
CSc1cccc(NC(=O)C(C)NS(=O)(=O)c2ccccc2)c1 (stereo not given)	39.2	-0.7	0.8	.
SMILES	NOMO-1 viab	PD-1 reversal	MITF inh	Shh pathway inh
COc1c(C=O)c(O)cc2c1C(=O)c1ccccc1C2=O	96.1*	-1.9	19.1	-27.9
Cc1ccc(S(=O)(=O)Nc2cccc3c2O[C@@H](CN(C)Cc2ccc(C(=O)Nc4ccccc4N)cc2)[C@@H](C)CN([C@H](C)CO)C3=O)cc1	136.5*	-0.3	30.0	.
C[C@H]1CN([C@@H](C)CO)C(=O)c2cccc(NS(=O)(=O)c3ccc(F)cc3)c2O[C@H]1CN(C)Cc1ccc(C(=O)Nc2ccccc2N)cc1	113.8*	1.5	33.2	.
Cc1ccc(S(=O)(=O)Nc2ccc3c(c2)CC(=O)N([C@@H](C)CO)C[C@@H](C)[C@@H](CN(C)CC2CCCCC2)O3)cc1	97.1*	-1.3	-6.3	15.7
CCC(=O)[C@@]1(C)[C@H](C)C[C@H]2[C@@H]3CCC4=CC(=O)C=C[C@]4(C)[C@H]3[C@@H](O)C[C@@]21C	9.5	.	-12.5	64.7*
O=C(Nc1ccc(NC(=O)c2ccccc2O)cc1)c1ccc(Cl)cc1	-16.9	3.3	-11.0	96.8*
CC(C)(C)OC(=O)N1Cc2ccccc2C[C@H]1C(=O)NCCN1CCOCC1	4.1	0.1	15.2	8.9
COC(=O)c1c(NC(=S)Nc2nc(C)cc(C)n2)sc2c1CCC2	34.7	.	3.1	.
C[C@@H]1CN([C@H](C)CO)C(=O)c2cc(NC(=O)Nc3ccccc3)ccc2O[C@@H]1CN(C)Cc1ccc(C(F)(F)F)cc1	57.7	0.6	22.5	.
OC(c1ccccc1)c1oc2ccccc2c1-c1cnn(-c2ccccc2)c1 (stereo not given)	112.1*	-13.2	70.2	97.7*
COc1ccc(NC(=O)C2CC(=O)NC(=Nc3ccccc3)S2)cc1 (stereo not given)	-6.1	1.9	-9.8	.
CCOC(=O)c1ccccc1NC(=O)COc1ccc(C)cc1C(C)(C)C	44.5	-5.6	17.6	.
c1ccc2[nH]c(-c3nc4ccccc4s3)nc2c1	127.0*	-3.2	86.2*	20.7
C[C@H](CO)N1C[C@H](C)[C@H](CN(C)Cc2ccc(-c3ccccc3)cc2)Oc2ccc(NC(=O)Nc3ccccc3)cc2CC1=O	113.0*	0.7	16.7	6.2
N#Cc1c(N)nc(SCC(=O)c2ccc(Cl)cc2)c(C#N)c1-c1ccco1	1.2	.	9.5	.
Cc1ccnc(NC(c2ccsc2)c2ccc3ccc(C)nc3c2O)c1 (stereo not given)	89.1*	-17.2	7.4	.
Cc1nc(NCCN2CCOCC2)c2sc3nc4c(cc3c2n1)COC(C)(C)C4	7.9	1.8	-12.6	.
CC1(C)C=Cc2c(c(CCO)c3occ(-c4ccc(O)c(O)c4)c(=O)c3c2O)O1	39.6	-0.4	-31.7	27.7
Cc1c(C(=O)Nc2sc3c(c2C(=O)NCc2ccco2)CCCC3)oc2ccccc12	105.9*	-4.7	2.9	.

Compound activity: PubChem, Broad Institute
